This passage reports inhibition results from PubChem BioAssay AID449762 (Southern Research Specialized Biocontainment Screening …, 2010).

Molecules are shown by their SMILES. Where “and” joins values, the source holds several entries; their conditions need not be identical. Equal values may be shown once. About 1,900 (0.58%) of roughly 330,000 compounds were called active. Not shown: some 4% with an inconclusive outcome. Not all results are given here. Measured potencies and affinities stand elsewhere. Unmarked numbers belong to inactive results. Cut-off read from the data, not from the text of the source: inconclusive = inhibition above about 70% without an active follow-up result; inactive = below that.

This experiment can be described thus: M. tuberculosis growth inhibition, HTS (AID 449762).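 Note: bacterial growth assessed after seven days of incubation.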 To be noted: M. tuberculosis H37Rv growth inhibition, 7H9 media; at 25 µM; hits give high values.
As to `CCOc1ccc2noc3c2c1C(=O)c1ccccc1-3`, the inhibition (as a rule, the change of the read-out against control, counted positive when it falls) is 6.97%.
In the case of `COc1ccc2noc3c2c1C(=O)c1ccccc1-3`, the inhibition is 38.9%.
To `NC(=O)COc1ncnc2scc(-c3ccc(F)cc3)c12` belongs -9.11%; to `c1ccc(-c2nccc(-c3ccc(-n4cnc5ccccc54)cc3)n2)cc1`, 16%; to `c1ccc2c(c1)ncn2-c1ccc(-c2ccnc(-c3ccncc3)n2)cc1`, -0.53%.
`CCN(CC)S(=O)(=O)c1cccc(C(=O)NCCCn2ccnc2)c1`: the inhibition is 3.66%.
The value for `CN1CCc2cccc3c2C1Cc1ccc(O)c(O)c1-3` (stereo unspecified) was 35.5%; that for `CN1CCc2cccc3c2[C@H]1Cc1ccc(O)c(O)c1-3` was 29.9% and 14.3% and 5.91%.
The value for `COCCCNc1ncnc2sc3c(c12)CCC(C)C3` (stereo unspecified) was 13.1%.
`CC1CCc2c(sc3ncnc(NCCN4CCOCC4)c23)C1` (stereo unspecified): the inhibition is 1.22%.
In the case of `COc1cc(C)cc(CN2CC=C(c3ccccc3)CC2)c1O`, the inhibition was 4.09%.
The value for `Cn1nc(C(=O)NCC(c2cccs2)N2CCOCC2)c2ccccc2c1=O` (stereo unspecified) was -7.54%; that for `CCc1c(C)nc2cc(-c3cc(OC)cc(OC)c3)nn2c1N1CCN(CCN2CCOCC2)CC1` was -1.99%; that for `CCOCCN1CCN(c2c(C)c(C)nc3cc(-c4cc(OC)cc(OC)c4)nn23)CC1` was -16.2%.
The value for `COc1ccc(OC)c(NC(=O)c2ccc(S(=O)(=O)N3CCN(C)CC3)cc2)c1` was -1.22%; that for `Cc1ccc(CNS(=O)(=O)c2ccc(-n3cnnn3)c(C)c2)cc1` was 5.67%; that for `COc1cc(OC)cc(-c2c(C#Cc3ccsc3)c3cc(-c4ccc(CN5CCOCC5)cc4)ccc3n2C)c1` was 1.54%.
To `COc1cccc(-c2c(-c3cc(OC)cc(OC)c3)n(C)c3ccc(-c4cnc(N5CCOCC5)nc4)cc23)c1` belongs 6.76%; to `COc1ccc(NS(=O)(=O)c2cccc(C(=O)N3CCN(Cc4ccc5c(c4)OCO5)CC3)c2)cc1`, 12.7%.
For the compound `O=Cc1cn(-c2ccccc2)nc1-c1cccnc1`, the inhibition was -1.66%.
The value for `O=C(/C=C/c1cn(-c2ccccc2)nc1-c1cccnc1)N1CCCCC1` was -0.1%.
To `Cc1nc2c(-c3ccccc3)c(C)nn2c(C)c1CCC(=O)N1CCC2(CC1)OCCO2` belongs 8.75%; to `COc1cc(/C=C/C(=O)OCC(=O)NCCc2ccccc2)ccc1OC(F)F`, -11.9%.
To `N#C/C(=C/c1ccc(Sc2nc3ccccc3[nH]2)o1)c1cccc(F)c1` belongs 3%; to `N#C/C(=C\c1ccc(Sc2nc3ccccc3[nH]2)o1)c1ccccc1`, -1.33%; to `CCOC(=O)Cn1nc(C)n(-c2ccccc2)c1=O`, -8.51%.
On to `CN(C)c1ncnc2c1ncn2C1OC(CO)C(O)C1O` (stereo unspecified), for which the inhibition was -4.17%.
Consider `C[C@H](Cc1ccccc1)Nc1ncnc2c1ncn2[C@@H]1O[C@H](CO)[C@@H](O)[C@H]1O`, for which the inhibition is -4.76%.
The value for `CCOc1ccccc1-n1nnnc1SCC(=O)OC` was 3.09%; that for `Cc1cc(C)n2c(Br)c(CN3CCCC(C)C3)nc2n1` (stereo unspecified) was -0.64%.
To `Clc1ccc(CN2C3=NCCN3c3ccccc32)cc1Cl` belongs -11.7%; to `CCOc1cccc(-c2c(C(=O)N/N=C/c3sccc3C)nnn2-c2nonc2N)c1`, 3.18%.
Turning to `O=C(CSc1nc2ncccc2[nH]1)Nc1ccc2c(c1)OCO2`, the inhibition was -7.9%.
The value for `CCc1ccc(NC(=O)CSc2nc3ncc(Br)cc3[nH]2)cc1` was 49.8%; that for `N#Cc1ccccc1OCc1cccc(S(=O)(=O)N2CCOCC2)c1` was -6.86%.
The value for `OCCN(CC#CC(O)(c1ccccc1)C1CCCC1)CCO` (stereo unspecified) was 3.68%.
To `Cn1c(CCn2ccccc2=O)nc2cc(NC(=O)COc3ccccc3)ccc21` belongs 0.17%; to `CCCC(=O)N1CCCC(c2nc(-c3cccc(OC)c3)no2)C1` (stereo unspecified), -8.11%; to `O=C(c1ccc(Oc2ccc(C(F)(F)F)cn2)cc1)N1CCN(c2ccccc2)CC1`, 46.7%.
Take `COc1ccc(N2CCN(C(=O)c3ccc(Oc4ccc(C(F)(F)F)cn4)cc3)CC2)cc1`: the inhibition was 10.5%.
The value for `Cc1ccc(S(=O)(=O)N2CCCCC2)cc1NC(=O)COC(=O)c1ccccc1F` was -3.82%; that for `CCOc1ccc(NC(=O)CN(C)C(=O)c2c(-c3ccccc3Cl)noc2C)cc1OCC` was 1.46%; that for `COc1ccccc1-n1cnnc1SCC(=O)Nc1cc(C)on1` was -1.02%.
Take `COC(=O)c1c(C(=O)OC)c2n(c1C)CCC2`: the inhibition is -2.13%.
Consider `Cc1cc(C)c2ccc(C(=O)O)nc2c1O`, for which the inhibition was -5.39%.
To `Cc1cc(C)c2ccc(N)nc2c1O` belongs -11.8%.
To `CCOc1ccc2[nH]cc(C(=O)N3CCN(CC)CC3)c(=O)c2c1` belongs 5.18%; to `COc1ccc(-c2noc(CCCC(=O)Nc3ccc(C(N)=O)cc3)n2)cc1`, -3.01%; to `Cc1cccc(-c2noc(CCC(=O)Nc3ccc(C(N)=O)cc3)n2)c1`, 4.71%.
The value for `Cc1ccc(C)c(S(=O)(=O)N2CCN(C(=O)CCc3c[nH]c4ccccc34)CC2)c1` was -3.94%; that for `CSc1nsc(/C=C/Nc2ccc(C)cc2)c1C#N` was 18.6%; that for `CSc1nsc(/C=C/Nc2ccc(F)cc2F)c1C#N` was 7.19%.
Take `O=c1c2cnn(-c3ccccc3)c2ncn1Cc1cccc(Cl)c1`: the inhibition was 0.84%.
The value for `NNC(=O)COc1cccc(Oc2ccccc2)c1` was 7.98%; that for `O=C(COc1ccccc1)Nc1ncccn1` was -7.9%; that for `Cc1ccc2c(c1)C1(OCCCO1)C(=O)N2CC#N` was -7.17%.
To `Cc1nc(CSc2ccc(Cl)cc2)cc(N2CCOCC2)n1` belongs 0.76%; to `O=S(=O)(Cc1cc(N2CCOCC2)nc(-c2ccccn2)n1)c1ccccc1`, 5.9%.
As to `COc1c(C)cc(C(=O)C2CCCN(C(=O)c3cc(C)n(C)n3)C2)cc1C` (stereo unspecified), the inhibition is 5.63%.
The value for `CCOC(=O)c1c(NC(=O)CCN2CCOCC2)sc(C)c1-c1ccccc1` was 3.54%.
To `CCOC(=O)c1c(NC(=O)/C=C\C(=O)O)sc(C)c1-c1ccccc1` belongs -6.71%.
